Assay outcomes from PubChem BioAssay.
In the library only some 8% were active in any assay of this set; here they are far more common.
SARS PLpro yeast: blocks SARS-CoV papain-like protease in a yeast assay | S. cerevisiae expressing SARS-CoV PLpro, growth rescue | 330,000 compounds, 0.19% hits | Potency, µM (series often up to 32.9 µM), without a hit: at the highest dose activity, positive = growth rescue, most hits filed as activators; calls by dose curve; further: potency means the concentration at half of the fitted maximal effect; 0% is about no effect; nearly all actives have a fitted effect of over 55% in size
MARV entry inh: blocks Marburg virus binding to or entry into cells. Potency, µM (titrated, usually from 37.8 µM), for inactives: at the top dose activity change, negative = inhibition, actives largely listed as inhibitors. 300,000 compounds, 1.8% hits. Marburg virus pseudotyped entry inhibition, cell reporter; calls by dose curve; tested in HEK293 cells; further: potency means the concentration at half of the fitted maximal effect; on the % scale 0 is the no-effect control and ±100 the full control effect
LASV entry inh: blocks Lassa virus binding to or entry into cells | AID 540256 | Lassa virus pseudotype entry inhibition, cell reporter | Potency, µM (titrated, usually from 37.9 µM), for inactives: at the top dose activity change, negative = inhibition, hits mostly inhibitors | 300,000 compounds, 1.2% hits; calls by dose curve; tested in HEK293 cells; further: potency means the concentration at half of the fitted maximal effect; on the % scale 0 is the no-effect control and ±100 the full control effect; nearly all actives have a fitted effect of over 50% in size
FMDV antiviral: blocks foot and mouth disease virus | FMDV antiviral cell-based qHTS | Potency, µM (series often up to 57.9 µM), without a hit: at the top dose activity change, negative = inhibition, hits mostly inhibitors | 410,000 compounds, 1.2% hits | AID 1159524; calls by dose curve; tested in HEK293T cells; further: read-out not given here; potency means the concentration at half of the fitted maximal effect; on the % scale 0 is the no-effect control and ±100 the full control effect; nearly all actives have a fitted effect of over 45% in size
HCV inh: blocks hepatitis C virus; Potency, µM (highest dose often 41.8 µM), for inactives: at the top dose activity change, negative = inhibition, actives largely listed as inhibitors; 340,000 compounds, 3.4% hits; AID 651820; Huh7.5.1 HCVcc-Cre infection, luciferase reporter, 44 h; active means well fitted inhibition curve with a large enough effect; inconclusive means small, poorly fitted or top-dose-only effect, or another doubt; inactive means no such curve, though single readings can be large or run the other way; further: potency means the concentration at half of the fitted maximal effect; on the % scale 0 is the no-effect control and ±100 the full control effect
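Seed cells (1,000/well) for 4 h; treat with compound and infect with HCVcc-Cre, moi about 0.5. Incubate 44 h, then detect luciferase activity.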
HCMV antiviral: inhibitors of human cytomegalovirus; HFF cells, HCMV-luciferase reporter, 72 h; hits give low values; activity change, negative = inhibition, % at 57.5 µM; 410,000 compounds, 4.5% hits; AID 1259415; in the data active means activity change below about -60%; inconclusive means no clear call, values can overlap the other calls; inactive means above about -39%; further: on the % scale 0 is the no-effect control and ±100 the full control effect
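HFF cells seeded 16 h at 37C, treated with compounds, infected with luciferase-reporter HCMV at MOI 1 PFU/cell; luciferase read at 72 h post infection, normalized to buffer-only and Salinomycin controls.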
* marks the source's active call; other numbers are inactive results; ? = inconclusive; / = no result given; ! = not confirmed by another sample; [ ] = another dose, or the depositor's remark.

SMILES | SARS PLpro yeast | MARV entry inh | LASV entry inh | FMDV antiviral | HCV inh | HCMV antiviral
COc1ccccc1NC(=S)NC(=O)c1ccc(-c2ccc(Cl)cc2)o1 | 1% | -15% | -22% | / | ? | -63*
CCOC(=O)CS(=O)(=O)c1ccccc1 | 6% | 20% | 12% | 22% | 2% | 43
COc1ccccc1NC(=O)c1cccc(S(=O)(=O)N2CCN(Cc3ccccc3)CC2)c1 | 1% | -17%[46.1 µM] | ? | -29% | 10µM* | -8
COc1ccc(OCC(=O)Nc2nnc(S(=O)(=O)N3CCc4ccccc43)s2)cc1 | / | / | 3%[46.1 µM] | -13% | / | 31
COc1cc(/C=C/C(=O)CC(=O)/C=C/c2ccc(O)c(OC)c2)ccc1O | -70% | ? | 18µM* | ? | ? | -35
COc1ccc(-c2csc3ncnc(Nc4ccc(O)cc4)c23)cc1 | 0% | / | / | -27% | ? | ?
CC(C)OC(=O)c1cccnc1N1CCN(c2cccc(Cl)c2)CC1 | -5% | / | / | -20% | ? | 5
Cc1cnc(C(=O)Nc2cccc3cccnc23)cn1 | 16% | ? | 1.6µM* | 12% | ? | -89*
CC(=O)Nc1ccc(C=C(C(C)=O)C(C)=O)cc1 | -2% | -12% | -8% | 32µM* | 18% | 8
CC[N+]1(C)[C@@H]2CC[C@H]1CC(OC(=O)[C@H]1CCC(C(=O)OC3C[C@H]4CC[C@@H](C3)[N+]4(C)CC)(c3ccccc3)c3ccccc31)C2 (stereo partly specified) | / | / | / | -25% | -9% | -69*
O=C(N/N=C\c1ccc(-c2ccccc2[N+](=O)[O-])o1)C1COc2ccccc2O1 (stereo unspecified) | -57% | ? | 1% | -14% | 2% | ?
Cc1cc(O)c(C(c2ccccc2)N2CCC(C)CC2)c(=O)n1Cc1ccco1 (stereo unspecified) | / | / | 30%[46.1 µM] | -14% | / | 5
Cc1ccc(S(=O)(=O)NCC(=O)OCC(=O)N(CCC#N)c2ccccc2)cc1 | 6% | 19% | -7%[46.1 µM] | -5% | -16% | -64*
CCc1ccc(N=C2NC(=O)CC(C(=O)Nc3ccc(OC)cc3)S2)cc1 (stereo unspecified) | / | 10%[46.1 µM] | -28%[46.1 µM] | -11% | / | 5
COc1ccc(C(=O)N/N=C/c2ccc(OC)c(COc3ccccc3)c2)cc1 | 1% | ? | -23%[46.1 µM] | 4% | ? | 2
COc1cccc(C(=O)N(Cc2cc3cc4c(cc3nc2N(C)C)OCO4)CC2CCCO2)c1 (stereo unspecified) | / | / | / | 11% | / | /
Cc1nn(Cc2c(F)c(F)c(F)c(F)c2F)c(C)c1NC(=O)c1ccc(COc2ccccc2Cl)o1 | -8% | ? | ? | -26% | 16µM* | -66*
O=C(CCC(=O)c1ccc(Cl)cc1)OCC(=O)c1ccccc1 | -1% | ? | 19% | 1% | ? | -65*
CCOC(=O)C1=C(O)c2ccccc2C(=O)/C1=C\c1ccc(CC)cc1 | -45% | 2.1µM* | ? | ? | ? | /
COc1ccccc1C1CC(=O)Nc2cc3c(cc21)OCCO3 (stereo unspecified) | 6% | 2.1µM* | ? | ? | ? | -85*
O=C1C(Nc2ccccc2)=CC(c2ccc(Br)cc2)N1c1ccccc1 (stereo unspecified) | / | 2%[46.1 µM] | ? | -1% | / | 22
CC1CCN(CCCn2c(SCC(=O)Nc3ccccc3Cl)nc3ccccc3c2=O)CC1 | -1% | ? | 6.3µM* | -13% | 11µM* | -12
CC(C)CC(COCc1ccc(F)cc1)N1CCN(C(=O)c2cccc(C(F)(F)F)c2)CCC1=O (stereo unspecified) | 3% | ? | 21µM* | -22% | -8% | 11
CN(C)S(=O)(=O)c1cccc(COC(=O)c2cc([N+](=O)[O-])ccc2N2CCOCC2)c1 | 0% | 11%[46.1 µM] | ? | ? | 13µM* | -20
Nc1nc(Nc2cccc3ccccc23)nc(C2CCCC2=O)n1 (stereo unspecified) | 2% | / | / | / | / | 34
SMILES | SARS PLpro yeast | MARV entry inh | LASV entry inh | FMDV antiviral | HCV inh | HCMV antiviral
CCCCN(C)CCCNC(=O)C1CCN(c2nc3ccc(CC)cc3s2)CC1 | / | ? | ? | 6% | / | -108*
Cc1cccc(-c2nc(-c3ccncc3)no2)c1 | -10% | ? | 10µM* | 34% | ? | 77
COc1ccc(S(=O)(=O)N(C)c2ccc(C(=O)NCc3ccco3)cc2)cc1 | 2% | -13% | -21% | -1% | 2% | -26
CSc1ccc(CCNC(=O)c2cc3cc4cc(C)ccc4nc3s2)cc1 | / | / | 28%[46.1 µM] | 20% | / | 61
OC[C@H]1O[C@H](C#Cc2ccccc2)C=C[C@@H]1O | / | 20%[14.2 µM] | ? | / | / | /
COc1ccc(/C(N)=N/OC(=O)Cc2ccc(OC)c(OC)c2)cc1 | -16% | ? | -17% | / | ? | -90*
Cc1cccc2cc(C#N)c(SCC(=O)NNC(=O)Cc3ccccc3)nc12 | -1% | ? | -9% | 0% | -22% | -63*
CCOC(=O)c1cc(S(=O)(=O)N2CCN(c3cccc(OC)c3)CC2)[nH]n1 | / | / | -6%[46.1 µM] | -8% | / | -10
COc1ccc(N(C)C(=O)c2ccc3nc(-c4ccccc4)c(-c4ccccc4)nc3c2)cc1 | -3% | ? | ? | ? | 11µM* | 8
CCc1nc(N)c(C#N)c(-c2ccccc2OC)c1C | -2% | -3% | ? | ? | -1% | -3
O=C(Nc1ccccc1)Nc1ccc2snnc2c1 | -76% | ? | 10% | 20% | 11µM* | 11
Cc1cccc(-n2ccnc2SCC(=O)Nc2cc(C)on2)c1 | -7% | ? | -5% | -25% | 1% | 30
COC(=O)/C=C1\N/C(=N\c2nc(C)cc(C)n2)N(c2ccccc2)C1=O | 2% | 14% | 2% | ? | 3% | 33
Cc1cccc(N2CCN(C(=O)c3ccc(N4CCCC4=O)cc3)CC2C)c1 (stereo unspecified) | 5% | ? | ? | 32µM* | ? | -18
Cc1ccc(C2C(C#N)=C3N=C(N)c4ccccc4N3C3=C2C(=O)CCC3)cc1 (stereo unspecified) | 1% | / | / | 6% | ? | -22
CC/C(=C(\c1ccc(O)cc1)c1ccc(OCCN(C)C)cc1)c1ccccc1 | -7% | / | / | -14% | ? | -67*
O=c1c(-c2ccccc2)nc2ccccc2n1C(CCc1ccccc1)c1nc2ccccc2[nH]1 (stereo unspecified) | / | / | / | -8% | / | -67*
Cc1ccc(NC(=O)Cn2ncn3c(cc4ccccc43)c2=O)cc1C | / | 13µM* | / | 6% | / | 7
